MEKK2 WT-MEK5 = raises or lowers MEK5 binding to wildtype human MEKK2 PB1 domain. bead flow cytometry, Alexa488-MEK5 binding to MEKK2 WT; actives lie on both sides. AID 1531. hit rate 1.1% among 290,000. binding response (% of control), % at 10 µM; in the data active means binding response below about 67% or above about 130%
CendR NRP1 mod = modulators of CendR peptide binding to human neuropilin-1; AID 602438; O14786; hit rate 0.85% among 360,000; inhibition, % at 25 µM; FAM-RPARPAR peptide binding to NRP-1, fluorescence polarization;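 active means inhibition or corrected inhibition above about 18%, plus a signal ratio from 0.5 to 1.5, limit read from the data, passing the limit was not always enough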
MEKK3 PB1 HTS = MEKK3-MEK5 PB1 interaction, increase or decrease; bead-based flow cytometry, Alexa488-MEK5 binding to MEKK3; actives lie on both sides; 0 = blocked by unlabeled MEK5, 100 = vehicle; binding response (% of control), % at 10 µM; hit rate 1.4% among 290,000; AID 1529;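 active means binding response more than 3 SD above or below the average of its plate-row segment, actives on both sides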;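 further: Alexa488 bead fluorescence after subtracting the streptavidin-only scavenger bead signal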
Target sequence (Q99759 whole entry, looked up): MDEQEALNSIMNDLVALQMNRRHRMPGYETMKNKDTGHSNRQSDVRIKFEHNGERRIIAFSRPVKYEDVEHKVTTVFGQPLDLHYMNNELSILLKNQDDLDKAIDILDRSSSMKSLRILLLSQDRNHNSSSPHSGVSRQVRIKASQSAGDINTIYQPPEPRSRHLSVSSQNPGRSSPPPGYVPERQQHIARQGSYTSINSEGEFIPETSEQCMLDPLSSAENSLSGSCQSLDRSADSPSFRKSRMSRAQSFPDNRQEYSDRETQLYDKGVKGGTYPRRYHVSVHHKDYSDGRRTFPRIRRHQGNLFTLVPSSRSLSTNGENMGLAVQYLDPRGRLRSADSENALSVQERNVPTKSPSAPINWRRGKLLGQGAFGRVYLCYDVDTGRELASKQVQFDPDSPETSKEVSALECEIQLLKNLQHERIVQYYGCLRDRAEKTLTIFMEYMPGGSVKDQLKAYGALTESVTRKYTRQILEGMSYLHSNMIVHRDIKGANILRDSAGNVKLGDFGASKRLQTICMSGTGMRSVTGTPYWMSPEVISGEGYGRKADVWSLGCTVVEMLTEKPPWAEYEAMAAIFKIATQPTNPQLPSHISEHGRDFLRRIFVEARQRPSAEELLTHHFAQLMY
SKN-1 inh = blocks SKN-1 activity in C. elegans; C. elegans VP596 Pgst-4::GFP/RFP ratio, acrylamide-induced, 24 h; inhibition, % at 21.8 µM; hit rate 0.49% among 360,000;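 active means interference check ratio from 0.5 to 1.5 plus GFP to RFP signal ratio inhibition reaching or exceeding a fixed threshold, cut at about 30% in these data, passing the limit was not always enough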
MEKK2mut PB1 HTS = signal of MEK5 binding to mutant human MEKK2 PB1 domain; bead flow cytometry, Alexa488-MEK5 binding to MEKK2 mutant; percent response, % at 10 µM; hit rate 0.35% among 290,000; in the data active means percent response above about 24%, passing the limit was not always enough
MEKK2wt confirm = raises or lowers MEK5 binding to wildtype human MEKK2, retest; hit rate 2.4% among 5,900; bead flow cytometry, Alexa488-MEK5 binding to MEKK2 WT; actives lie on both sides; AID 1892; shares compounds with MEKK3 PB1 HTS; binding response (% of control), % at 10 µM; in the data active means binding response below about 16% or above about 210%; inactive means in between
MEKK2mut-MEK5 = signal of MEK5 binding to mutant human MEKK2, retest; percent response, % at 10 µM; bead flow cytometry, Alexa488-MEK5 binding to MEKK2 mutant; shares compounds with MEKK3 PB1 HTS; hit rate 2% among 5,900; in the data active means percent response mostly above about 71%, no sharp cut-off; inactive means mostly below about 38%;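 further: higher means compound restores mutant binding toward wildtype level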
MEKK3 confirm = MEKK3-MEK5 PB1 inhibition, single concentration confirmation. shares compounds with MEKK3 PB1 HTS. bead flow cytometry, Alexa488-MEK5 binding to MEKK3; hits give low values. binding response (% of control), % at 10 µM. hit rate 1.8% among 5,900;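 active means binding response below 72% of control, or above a set upper limit, though filed actives all read lower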;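 further: 100% = DMSO only wells and 0% = binding blocked by excess unlabeled MEK5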
* marks the source's active call; other numbers are inactive results; [ ] = dose if it differs, or a comment. An excerpt weighted towards active compounds, which were near 3.2% of everything screened.

Screening CCCCN1C(=O)C(C#N)CC2=C1CC(C)(C)CC2=O (stereo not drawn) returned CendR NRP1 mod -2 and SKN-1 inh -2.
CN(C)/C=N/c1ncc(C(=O)c2ccc3ccccc3c2)s1 was read as MEKK2 WT-MEK5 92, CendR NRP1 mod 2, MEKK3 PB1 HTS 95, SKN-1 inh -11 and MEKK2mut PB1 HTS -7.
`COC(=O)N/N=C/c1cc(C)n(-c2ccccc2)c1C` gave MEKK2 WT-MEK5 1.0*[inhibitor], CendR NRP1 mod -8, MEKK3 PB1 HTS 1.0*[inhibitor], SKN-1 inh 4, MEKK2mut PB1 HTS -4, MEKK2wt confirm 101, MEKK2mut-MEK5 0 and MEKK3 confirm 100.
Screening C/C(=N\NC(=O)c1nnn(-c2nonc2N)c1CN1CCC(C)CC1)c1ccc(Br)cc1 returned CendR NRP1 mod 0 and SKN-1 inh 12.
For C[C@H](NS(=O)(=O)c1ccc(Cl)c(Cl)c1)C(=O)OCc1cc(=O)n2cc(Br)ccc2n1 the results were MEKK2 WT-MEK5 102, CendR NRP1 mod -13, MEKK3 PB1 HTS 131*, SKN-1 inh -11, MEKK2mut PB1 HTS 1, MEKK2wt confirm 98, MEKK2mut-MEK5 4 and MEKK3 confirm 104.
For COC(=O)c1c(NC(=O)c2nc3ccccc3s2)sc2c1CC(C)(C)NC2(C)C the results were MEKK2 WT-MEK5 210*, CendR NRP1 mod -4, MEKK3 PB1 HTS 108, SKN-1 inh 14, MEKK2mut PB1 HTS 69*, MEKK2wt confirm 186, MEKK2mut-MEK5 42 and MEKK3 confirm 110.
`CCc1nnc(NC(=O)CN2C(=O)/C(=C/c3cc(OC)c(OC)c(OC)c3)SC2=S)s1` gave MEKK2 WT-MEK5 95, CendR NRP1 mod -5, MEKK3 PB1 HTS 159*, SKN-1 inh 4, MEKK2mut PB1 HTS 1, MEKK2wt confirm 88, MEKK2mut-MEK5 -5 and MEKK3 confirm 100.
COC(=O)c1ccc(CSc2nnc(Nc3cccc(OC)c3)s2)o1 was read as MEKK2 WT-MEK5 107, CendR NRP1 mod 14, MEKK3 PB1 HTS 97, SKN-1 inh 30 and MEKK2mut PB1 HTS 4.
For COc1ccc(NC(=O)c2sc(=O)n(Cc3ccccc3C#N)c2C)cc1OC the results were CendR NRP1 mod -24 and SKN-1 inh -2.
`COc1ccc(NS(=O)(=O)c2ccc(NC(=S)NC(=O)c3cccc(F)c3)cc2)nn1` gave MEKK2 WT-MEK5 92, CendR NRP1 mod -5, MEKK3 PB1 HTS 75*[inhibitor], SKN-1 inh 1, MEKK2mut PB1 HTS -1, MEKK2wt confirm 104, MEKK2mut-MEK5 3 and MEKK3 confirm 104.
`COc1cc(C(=O)NCc2ccc(-c3nc4ccccc4s3)cc2)cc(OC)c1OC` gave MEKK2 WT-MEK5 107, CendR NRP1 mod -11, MEKK3 PB1 HTS 136*, SKN-1 inh -8, MEKK2mut PB1 HTS 0, MEKK2wt confirm 105, MEKK2mut-MEK5 2 and MEKK3 confirm 99.
Screening Cc1ccc(OCC(O)Cn2c(=N)n(Cc3ccccc3)c3ccccc32)cc1 (stereo not drawn) returned MEKK2 WT-MEK5 140*, CendR NRP1 mod -8, MEKK3 PB1 HTS 106, SKN-1 inh 16, MEKK2mut PB1 HTS 6, MEKK2wt confirm 120, MEKK2mut-MEK5 8 and MEKK3 confirm 99.
`O=C(NC(=S)NCCC1=CCCCC1)c1cncc(Br)c1` gave MEKK2 WT-MEK5 106, CendR NRP1 mod -1, MEKK3 PB1 HTS 152*, SKN-1 inh 7, MEKK2mut PB1 HTS 0, MEKK2wt confirm 99, MEKK2mut-MEK5 1 and MEKK3 confirm 104.
`Cc1cc(C)cc(NC(=O)C2(c3cccs3)CCOCC2)c1` gave MEKK2 WT-MEK5 114, CendR NRP1 mod 2, MEKK3 PB1 HTS 136*, SKN-1 inh -2, MEKK2mut PB1 HTS 1, MEKK2wt confirm 95, MEKK2mut-MEK5 -7 and MEKK3 confirm 96.
`CCOc1ncccc1C(=O)NCCc1ccc(Cl)cc1` gave MEKK2 WT-MEK5 100, CendR NRP1 mod -5, MEKK3 PB1 HTS 104, SKN-1 inh 12 and MEKK2mut PB1 HTS 10.
`Cc1ccccc1S(=O)(=O)N1C[C@H]2CON(C)[C@H]2C[C@H]1c1cccc(Oc2ccccc2)c1` gave CendR NRP1 mod 5 and SKN-1 inh 15.
For O=C(C1=C(Nc2ccccc2)c2ccccc2S(=O)(=O)N1)c1ccccc1 the results were MEKK2 WT-MEK5 85, CendR NRP1 mod -68, MEKK3 PB1 HTS 64*[inhibitor], SKN-1 inh 5, MEKK2mut PB1 HTS -2, MEKK2wt confirm 95, MEKK2mut-MEK5 -7 and MEKK3 confirm 103.
CCOC(=O)Cc1csc(NC(=O)c2ccc(OC)c(OC)c2)n1 was read as MEKK2 WT-MEK5 0.0*[inhibitor], CendR NRP1 mod -13, MEKK3 PB1 HTS 1.0*[inhibitor], SKN-1 inh 7, MEKK2mut PB1 HTS -42, MEKK2wt confirm 96, MEKK2mut-MEK5 1 and MEKK3 confirm 99.
O=c1oc2ccccc2nc1/C=C(O)/C=C\c1ccccc1 was read as MEKK2 WT-MEK5 61*[inhibitor], CendR NRP1 mod -43, MEKK3 PB1 HTS 82*[inhibitor], SKN-1 inh 2, MEKK2mut PB1 HTS -28, MEKK2wt confirm 77, MEKK2mut-MEK5 -15 and MEKK3 confirm 100.
O=C(CSC1=Nc2ccccc2C2=NC(c3ccccc3)C(=O)N12)NC1CCCCC1 (stereo not drawn) was read as MEKK2 WT-MEK5 125, CendR NRP1 mod -3, MEKK3 PB1 HTS 124*, SKN-1 inh 4, MEKK2mut PB1 HTS 6, MEKK2wt confirm 101, MEKK2mut-MEK5 2 and MEKK3 confirm 103.
COc1ccc(-c2csc(N(C)C(=O)c3cccs3)n2)cc1 was read as MEKK2 WT-MEK5 103, CendR NRP1 mod 2, MEKK3 PB1 HTS 106, SKN-1 inh 13 and MEKK2mut PB1 HTS 3.
For Cc1nc2ccc(NC(=O)NCc3ccco3)cc2s1 the results were MEKK2 WT-MEK5 101, CendR NRP1 mod 1, MEKK3 PB1 HTS 103, SKN-1 inh -6 and MEKK2mut PB1 HTS 8.
Screening O=C(OCC(O)C(O)C(O)C(SCc1ccccc1)SCc1ccccc1)c1ccccc1 (stereo not drawn) returned CendR NRP1 mod 14 and SKN-1 inh 3.
